Compounds with a hit are over-represented: about 2.3% of the library has one in this group of screens.
Tau fibril FP: qHTS for Inhibitors of Tau Fibril Formation, Fluorescence Polarization; AID 1468, 2008; Potency, µM (top dose mostly 57.7 µM), hits mostly inhibitors; Microtubule-associated protein tau (Homo sapiens), P10636; actives 0.39% (n = 280,000); K18 P301L tau heparin fibrillization, Alexa594 FP, 6 h; further: nearly all actives have a fitted effect of over 55% in size
Target sequence (P10636 561-689 P618L limits assumed): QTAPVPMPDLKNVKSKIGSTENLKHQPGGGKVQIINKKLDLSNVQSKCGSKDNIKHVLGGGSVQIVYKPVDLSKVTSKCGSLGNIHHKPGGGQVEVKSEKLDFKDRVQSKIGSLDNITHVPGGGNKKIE
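Compound effects on tau fibrillization are measured by Alexa 594 fluorescence polarization (ex 555, em 632 nm). K18 P301L tau is used at 15 uM with 0.24 uM labeled tracer, and 20 uM heparin induces aggregation over 6 hr at 37 C.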
FBPA coupling cs: qHTS Assay for Inhibitors of Fructose-1,6-bisphosphate Aldolase from Giardia Lamblia: Coupling assay counterscreen. coupling enzyme system counterscreen, AmpLite Red fluorescence. activity change, negative = inhibition, % at 58.2 µM, hits read low. actives 0.67% (n = 290,000); in the data active means activity change below about -30%
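Counterscreen lacking aldolase: glyceraldehyde-3-phosphate coupling-enzyme reagent preincubated 10 min at RT with compound (at 57.5 uM final), then substrate/coupling system with AmpLite Red added; fluorescence read at 525/598 nm after 20 min RT.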
Tau ThT inhib: qHTS for Inhibitors of Tau Fibril Formation, Thioflavin T Binding; Microtubule-associated protein tau (Homo sapiens), P10636; recombinant tau K18 P301L, heparin-induced fibrillization, ThT fluorescence; Potency, µM (titrated, usually from 57.4 µM), hits mostly inhibitors; actives 2.1% (n = 270,000); further: nearly all actives have a fitted effect of over 55% in size
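Recombinant human tau K18 fragment […] carrying P301L, 15 uM unlabeled plus 0.24 uM Alexa 594-labeled, was fibrillized with 20 uM heparin in 100 mM sodium acetate pH 7 for 6 hr at 37 C; 30 uM ThT fluorescence read after 1 hr.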
Tau fluor cs: Counterscreen qHTS for Inhibitors of Tau Fibril Formation, Fluorescence Polarization. actives 0.93% (n = 280,000). AID 1463, 2008. Potency, µM (top dose mostly 57.7 µM). tau K18 P301L Alexa594 fluorescence, heparin fibrillization; further: nearly all actives have a fitted effect of over 55% in size
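Human tau K18 P301L (15 uM unlabeled, 0.24 uM Alexa 594-labeled) in 100 mM sodium acetate pH 7 with 20 uM heparin, 6 hr at 37 C. ThT 30 uM added, 1 hr ambient; Alexa 594 FP and total fluorescence read at 555/632 nm.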
USP1 inh: Inhibitors of USP1/UAF1: Primary Screen; actives 0.23% (n = 390,000); recombinant USP1/UAF1, Ub-Rhodamine cleavage fluorescence; Potency, µM (top dose mostly 57.1 µM), actives largely listed as inhibitors; Ubiquitin carboxyl-terminal hydrolase 1 (Homo sapiens), O94782; further: nearly all actives have a fitted effect of over 60% in size
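1 nM enzyme complex + cpd, 15 min RT; start with Ub-Rho 150nM final; kinetic fluorescence ex 480/em 540, 6 reads q60 s. Buffer 50mM HEPES pH 7.8, 0.5mM EDTA, 0.1 mg/ml BSA, 1mM TCEP, 0.01% Tween-20.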
Numbers stand for hits; - = inactive; ? = inconclusive; . = no result shown; [ ] = another dose, or the depositor's remark. Unless noted, the call rests on the fitted dose curve; in most records, active means well fitted curve in the direction sought with a large enough effect; inconclusive means small, poorly fitted or top-dose-only effect, or another doubt; inactive means no such curve, though single readings can be large; an effect the other way counts as inactive or inconclusive.

SMILES	Tau fibril FP	FBPA coupling cs	Tau ThT inhib	Tau fluor cs	USP1 inh
COc1cc(Cl)c(NS(=O)(=O)c2ccc(-c3cnc(C4CC4)o3)cc2)c(OC)c1	-	.	-	?	-
CC/C(=N\Nc1ccc([N+](=O)[O-])cc1)c1ccccc1	-	-	2µM	?	?
O=C(Nc1nc2c(F)cccc2s1)c1ccc(S(=O)(=O)N2CCCc3ccccc32)cc1	-	.	-	-	-
COc1cccc(-c2nc(SCC(=O)NCC3CCCO3)c(-c3ccc(C)cc3)[nH]2)c1 (stereo not drawn)	-	.	-	?	-
COc1cc(OC)c(NC(=O)c2cc3c(=O)oc4ccc(C)cc4c3s2)cc1Cl	-	.	-	-	-
Oc1ccc(N=Cc2ccc(OCc3ccccc3)cc2)cc1	13µM	-32	4µM	?	2.8µM
COc1cc(/C=N/Nc2ccc(S(N)(=O)=O)cc2[N+](=O)[O-])cc(OC)c1O	-	-	1.8µM	?	-
COc1ccc(N2CCC(CNC(=S)Nc3cccc(C)c3)C2)cc1 (stereo not drawn)	-	-	?	14µM[quencher]	-
NS(=O)(=O)c1ccc(N/N=C/c2ccc[nH]2)c([N+](=O)[O-])c1	-	-	7.9µM	?	-
CCCC(=O)N1CCN(c2ccc(NC(=O)c3sc4ccccc4c3Cl)cc2)CC1	?	-	2.2µM	-	-
COC(=O)NC(c1cccc(F)c1)C(C(C)=O)C(=O)OC (stereo not drawn)	-[11.6 µM]	-	-[11.5 µM]	-[11.6 µM]	.
O=[N+]([O-])c1ccc2c(c1)N([O-])C1(CCCCC1)[N+]2=O	11µM	-51	3.5µM	?	?
COc1ccc(Nc2nc3[nH]c(=O)cc(O)c3s2)cc1	-	-	-	-	-
CC(C)c1ccc(-c2nnc3n(CCc4ccccc4)c(=O)c4ccccc4n23)cc1	-	.	-	-	-
O=C1c2ccccc2C(=O)c2c(Nc3ccc(CCO)cc3)ccc(O)c21	?	-	2.82µM	1.78µM[quencher]	-
Cc1ccc(Cc2nc3ccccc3nc2SCC(=O)N2CCc3ccccc32)cc1	-	.	-	-	-
CCc1cccc2c(C(=O)COC(=O)/C=C/c3ccc(O)c(OC)c3)c[nH]c12	-	-	?	16µM[quencher]	-
Cc1ccc(O)c(C=Nc2cc(C)ccc2O)c1	-	-	?	-	-
CCc1ccc(/C(C)=N\Nc2ccc([N+](=O)[O-])cc2)cc1	-	-	3.5µM	?	-
CN(C)c1ccc(NC(=O)c2ccc(COc3cccc(Cl)c3)o2)cc1	?	-	11.2µM	?	-
Oc1ccccc1C=NN=Cc1c(O)ccc2ccccc12	.	.	.	.	-
CCCn1c(C)cc(-c2csc(N)n2)c1C	?	-	16µM	?	-
CCN1CCN(Cc2c(O)ccc3cc(-c4ccc(OC)cc4)c(=O)oc23)CC1	-	.	-	-	-
O=[N+]([O-])c1ccc(C2=NN(c3ccccc3)C(c3ccco3)C2)cc1 (stereo not drawn)	-	-	5µM	-	-
COc1ccc(Cl)cc1NC(=O)c1c(NCc2cccnc2)sc2c1CCCC2	-	.	18µM	?	?
SMILES	Tau fibril FP	FBPA coupling cs	Tau ThT inhib	Tau fluor cs	USP1 inh
CC(=O)c1ccc(NC(=O)CSc2nc3[nH]c(=O)cc(O)c3s2)cc1	.	.	.	.	-
CCOc1ccccc1NC(=O)Cn1ccn(Cc2ccc(C)cc2)c(=O)c1=O	?	.	-	-	-
Cc1ccc(C(=O)O/N=C\c2ccc(N3CCCCC3)c([N+](=O)[O-])c2)cc1	-	-	4.5µM	-	-
CN(C)c1ccc(/C=C2\CCCCC2=O)cc1	-	-	?	?	-
COc1ccc(S(=O)(=O)/N=C2/NC(=O)/C(=C\c3cc(OC)c(OC)cc3[N+](=O)[O-])S2)cc1	-	-	22µM	?	-
CCOC(=O)c1cnc2c(N=Nc3ccccc3)c(N)nn2c1N	-	-	2.5µM	-	-
CCOC(=O)CCN(c1ccccc1)S(=O)(=O)c1ccc2[nH]c(=O)ccc2c1	-	.	-	-	-
CC(=O)c1ccc(NC(=O)c2ccc3nc(-c4ccco4)c(-c4ccco4)nc3c2)cc1	-	-30.2	12.6µM	?	?
Cc1c2cnn(-c3ccccc3)c(=O)c2c(C)n1CC(=O)N1CCN(c2ccc(F)cc2)CC1	-	.	-	-	-
NC(=S)Nc1ccc2cn[nH]c2c1	-	-	-	-	-
C/C(CC(=O)Nc1ccc(Cl)c(C(F)(F)F)c1)=N\NC(=O)c1cc2ccccc2cc1O	-	-	12.6µM	15.8µM[quencher]	-
Fc1ccccc1Nc1nc2c(s1)CCc1ccccc1-2	-	-69	-	-	.
CCOC(=O)Cc1ccc(NC(=O)NCc2ccc3c(c2)CCN3C(=O)CC)cc1	-	.	-	-	-
COc1ccc(N2C3=C(CC4=C2CC(C)(C)CC4=O)C(=O)CC(C)(C)C3)cc1	?	-48	20µM	-	?
CCN(CC)CCNC(=O)c1ccc(Cn2c(SCc3ccccc3)nc3cccnc32)cc1	-	.	-	-	-
COc1ccc(Cl)cc1Nc1ccc2cc(S(=O)(=O)N3CCCCC3)ccc2n1	-	.	-	10µM[quencher]	-
CCOc1cc(C2C(C(=O)OC)=C(C)NC3=C2C(=O)c2ccccc23)cc(Br)c1OCC (stereo not drawn)	?	.	?	4µM[quencher]	-
CCc1ccc(/C=C/C(=O)c2cc(Br)ccc(=O)c2O)cc1	?	-	15.8µM	?	?
Cc1cccc(NC(=O)CSCc2nc3c(nnn3Cc3ccc(F)cc3)c(=O)[nH]2)c1C	-	-	-	-	-
Cc1cccc(NC(=O)c2ccc(CN3CC(=O)N4CCCCC4C3=O)cc2)c1C (stereo not drawn)	?	.	-	-	-
Cc1ccc(N/N=C(\C#N)C(=O)c2ccsc2)cc1	-	-	14.1µM	?	-
CC(C)CCNC(=O)N1CCN(S(=O)(=O)c2ccc3c(ccn3C)c2)CC1	-	.	-	-	-
Cc1ccc(Nc2nc(N)c([N+](=O)[O-])c(NCCO)n2)cc1C	-[0.0958 µM]	-	.	-[0.0958 µM]	-
COc1ccc(/C=N\Nc2ccccc2[N+](=O)[O-])c(C(=O)O)c1OC	-	-	?	-	-
COc1ccc(OC2C=CC(C#Cc3ccc(F)cc3F)OC2CO)cc1 (stereo not drawn)	-[11.6 µM]	-	-[11.5 µM]	-[11.6 µM]	.
O=C1C2=C(c3ccccc31)[N+](=O)C1CCCCC1N2[O-] (stereo not drawn)	?	-38	16µM	-	?
CCN(CC)c1ccc(N=Nc2nn(C)c(C)c2[N+](=O)[O-])cc1	-	-	16µM	?	-
O=[N+]([O-])c1cc(Cc2ccccc2)cc(C=Nc2ccc(N3CCOCC3)cc2)c1O	?	-	10µM	?	25µM
CCOc1ccc(N=Nc2c(C)noc2C)cc1	-	-	15.8µM	-	-
Cc1cc2c(cc1C)N(C(=O)CSc1nncn1C)C(C)(C)c1ssc(=S)c1-2	-	-	20µM	-	-

Screening data as filed in PubChem BioAssay.
